# Reference: ChEMBL document CHEMBL4513146, “CO-ADD screening of Karazin Kharkiv National University (Ukraine) compounds”
# Entries with a potency or affinity are not part of this list.
# System: Staphylococcus aureus
# Details: Concentration 32 ug.mL-1;; ASSAY_TEST Inhibition of Bacterial Growth; detection method Absorption (OD600); MEDIA CAMHB; plate type 384well; NBS; CORNING #3640; time 18 hr
row,SMILES,Inhibition
1,COC(=O)c1ccc(NC(=O)Cn2nc3ccc(Sc4ccc(C)cc4)nn3c2=O)cc1,10.91%
2,O=S(=O)(c1ccc2nncn2c1)N(Cc1cc(F)cc(F)c1)c1ccc2c(c1)OCO2,8.77%
3,Cc1ccc(Sc2ccc3nn(CC(=O)Nc4cccc(Cl)c4)c(=O)n3n2)cc1,-1.85%
4,Cc1nnc2ccc(S(=O)(=O)N(Cc3ccc(Cl)cc3)c3cccc(F)c3)cn12,2.65%
5,Cc1cc2nn(CC(=O)NCc3ccccc3)c(=O)n2c(-c2ccc(C(F)(F)F)cc2)n1,13.36%
6,COc1ccc(NC(=O)Cn2nc3ccc(SCc4ccc(Cl)cc4)nn3c2=O)cc1Cl,-4.58%
7,Cc1ccc(CN(c2ccc(F)cc2)S(=O)(=O)c2ccc3nnc(C)n3c2)cc1,-8.78%
8,O=C(Cn1nc2c3cc(F)ccc3ncn2c1=O)Nc1ccc2c(c1)OCO2,5.65%
9,Cc1ccc(-c2ccc3nn(Cc4c(F)cccc4Cl)c(=O)n3n2)cc1,14.3%
10,COC(=O)c1ccc(NC(=O)Cn2nc3c4cc(-c5ccc(OC)cc5)nn4ccn3c2=O)cc1,11.91%
11,CCCc1nnc2c(=O)n(CC(=O)Nc3ccc(Cl)c(Cl)c3)c3ccccc3n12,-1.25%
12,Cc1cc2nn(CC(=O)Nc3cc(F)cc(F)c3)c(=O)n2c(Nc2ccccc2C)n1,5.53%
13,COc1ccc(-c2cc3c4nnc(CCC(=O)NCc5ccc(OC)cc5OC)n4ccn3n2)cc1,16.19%
14,COc1ccc(NC(=O)Cn2nc3c(SC4CCCCC4)nccn3c2=O)cc1OC,4.77%
15,CCOc1ccc(-n2ccn3c(SCC(=O)Nc4ccc(C)cc4Cl)nnc3c2=O)cc1,8.62%
16,CCc1nnc2ccc(S(=O)(=O)N(Cc3ccc(OC)c(F)c3)c3ccccc3)cn12,-14.1%
17,Cc1ccc(C)c(NC(=O)Cn2nc3c4cc(-c5ccc(C)c(C)c5)nn4ccn3c2=O)c1,4.52%
18,Cc1cccc(NC(=O)Cn2nc3nc(N4CCCCCC4)ccn3c2=O)c1C,7.24%
19,Cc1nnc2c(SCC(=O)N3CCN(c4ccccc4F)CC3)nc3ccccc3n12,19.81%
20,COc1ccccc1-n1ccn2c(SCc3ccc(Cl)cc3)nnc2c1=O,7.4%
21,Cc1nnc2ccc(S(=O)(=O)N(Cc3ccccc3F)c3ccc(F)c(F)c3)cn12,3.86%
22,CCOC(=O)c1ccc(NC(=O)Cn2nc3ccc(SC(C)(C)C)nn3c2=O)cc1,-4.89%
23,COc1ccc(CNC(=O)Cn2nc3c(N4CCOCC4)nccn3c2=O)cc1,22.13%
24,Cc1nnc2ccc(S(=O)(=O)N(Cc3ccc(F)cc3)c3ccc(Cl)cc3)cn12,3.43%

# System: Escherichia coli
# Details: Concentration 32 ug.mL-1;; ASSAY_TEST Inhibition of Bacterial Growth; detection method Absorption (OD600); MEDIA CAMHB; plate type 384well; NBS; CORNING #3640; time 18 hr
row,SMILES,Inhibition
1,CC(C)NC(=O)CSc1nnc2c(=O)n(-c3ccccc3)ccn12,1.35%
2,O=c1c2nnc(SCc3cccc(C(F)(F)F)c3)n2ccn1-c1ccc(Br)cc1,-4.81%
3,COc1ccc(NC(=O)C(C)Sc2nnc3c(=O)n(-c4cccc(OC)c4)ccn23)cc1 (stereo not drawn),-9.09%
4,COc1ccc(NC(=O)Cn2nc3ccc(-c4ccccc4)nn3c2=O)cc1,-0.4%
5,Cc1ccc(NC(=O)Cn2nc3ccc(SCc4ccc(Cl)cc4)nn3c2=O)cc1,-6.34%
6,CCOC(=O)c1ccc(NC(=O)Cn2nc3ccc(-c4ccc(Cl)cc4)nn3c2=O)cc1,-1.44%
7,Cc1ccc(C)c(Cn2nc3c(=O)n(-c4cccc(Cl)c4C)ccn3c2=O)c1,-10.27%
8,Cc1ccc(NC(=O)CSc2nc3ccccc3n3cnnc23)c(C)c1,-6.3%
9,Cc1ccc(NC(=O)Cn2nc3ccc(SC(C)(C)C)nn3c2=O)c(Cl)c1,-7.75%
10,O=C(Cn1nc2c(Sc3ccccc3)nccn2c1=O)Nc1cccc(Cl)c1F,-0.62%
11,CCOC(=O)c1ccccc1NC(=O)Cn1nc2c3cc(-c4ccc(Cl)cc4)nn3ccn2c1=O,2.34%
12,CCOc1ccccc1NC(=O)Cn1nc2c3cc(-c4ccc(OC)cc4)nn3ccn2c1=O,5.35%
13,CCc1ccc(NC(=O)Cn2nc3cc(C)nc(Nc4ccc(F)c(C)c4)n3c2=O)cc1,-6.45%
14,Cc1nnc2c(S(=O)(=O)N(Cc3ccc(F)cc3)c3ccc(Cl)cc3)cccn12,-5.38%
15,Cc1cc(C)cc(Oc2nc3ccccc3n3c(=O)n(CC(=O)Nc4ccc5c(c4)OCO5)nc23)c1,-5.83%
16,COC(=O)c1ccc(NC(=O)Cn2nc3ccc(Sc4ccc(C)cc4)nn3c2=O)cc1,-1.06%
17,O=S(=O)(c1ccc2nncn2c1)N(Cc1cc(F)cc(F)c1)c1ccc2c(c1)OCO2,-5.98%
18,Cc1ccc(Sc2ccc3nn(CC(=O)Nc4cccc(Cl)c4)c(=O)n3n2)cc1,-11.91%
19,Cc1nnc2ccc(S(=O)(=O)N(Cc3ccc(Cl)cc3)c3cccc(F)c3)cn12,-4.46%
20,Cc1cc2nn(CC(=O)NCc3ccccc3)c(=O)n2c(-c2ccc(C(F)(F)F)cc2)n1,-8.01%

row,SMILES,Inhibition
1,COc1ccc(NC(=O)Cn2nc3ccc(SCc4ccc(Cl)cc4)nn3c2=O)cc1Cl,-11.11%
2,Cc1ccc(CN(c2ccc(F)cc2)S(=O)(=O)c2ccc3nnc(C)n3c2)cc1,-18.59%
3,O=C(Cn1nc2c3cc(F)ccc3ncn2c1=O)Nc1ccc2c(c1)OCO2,-3%
4,Cc1ccc(-c2ccc3nn(Cc4c(F)cccc4Cl)c(=O)n3n2)cc1,-0.36%
5,COC(=O)c1ccc(NC(=O)Cn2nc3c4cc(-c5ccc(OC)cc5)nn4ccn3c2=O)cc1,3.86%
6,CCCc1nnc2c(=O)n(CC(=O)Nc3ccc(Cl)c(Cl)c3)c3ccccc3n12,0.68%
7,Cc1cc2nn(CC(=O)Nc3cc(F)cc(F)c3)c(=O)n2c(Nc2ccccc2C)n1,-3.12%
8,COc1ccc(-c2cc3c4nnc(CCC(=O)NCc5ccc(OC)cc5OC)n4ccn3n2)cc1,5.82%
9,COc1ccc(NC(=O)Cn2nc3c(SC4CCCCC4)nccn3c2=O)cc1OC,-3.78%
10,CCOc1ccc(-n2ccn3c(SCC(=O)Nc4ccc(C)cc4Cl)nnc3c2=O)cc1,-1.13%
11,CCc1nnc2ccc(S(=O)(=O)N(Cc3ccc(OC)c(F)c3)c3ccccc3)cn12,-2.03%
12,Cc1ccc(C)c(NC(=O)Cn2nc3c4cc(-c5ccc(C)c(C)c5)nn4ccn3c2=O)c1,-6.72%
13,Cc1cccc(NC(=O)Cn2nc3nc(N4CCCCCC4)ccn3c2=O)c1C,-2.03%
14,Cc1nnc2c(SCC(=O)N3CCN(c4ccccc4F)CC3)nc3ccccc3n12,5.15%
15,COc1ccccc1-n1ccn2c(SCc3ccc(Cl)cc3)nnc2c1=O,-9%
16,Cc1nnc2ccc(S(=O)(=O)N(Cc3ccccc3F)c3ccc(F)c(F)c3)cn12,-6.57%
17,CCOC(=O)c1ccc(NC(=O)Cn2nc3ccc(SC(C)(C)C)nn3c2=O)cc1,-11.53%
18,COc1ccc(CNC(=O)Cn2nc3c(N4CCOCC4)nccn3c2=O)cc1,3.1%
19,Cc1nnc2ccc(S(=O)(=O)N(Cc3ccc(F)cc3)c3ccc(Cl)cc3)cn12,-7.02%
